Source: PubChem BioAssay
Activity calls are given as the source filed them.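 The calls were made as follows, unless noted: active = compound raises insulin release from rat beta cells at 5 mM glucose, no numeric limit stated; inactive = the rest.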

Tests used:
[1] = Wnt pathway potentiators raising nuclear beta-catenin – imaging, WNT3A-conditioned medium, mouse C2C12, NPC library, primary screen (AID 1117326; in the data active = nuclear beta-catenin stimulation mostly above about 4.2%, no sharp cut-off; inactive = mostly below about 10%; also: reference of the scale not given here); conditions: stronger effect = higher value
[2] = stimulators of insulin release from INS-1E, primary screen, cell-based, 5 mM glucose, NPC library (AID 1117329); conditions: rat INS-1E insulin secretion, at 10 µM, stronger effect = higher value; also: reference of the scale not given here
[3] = growth inhibition of GSK3B-pretreated HCT116 cells – cell-based, CellTiter-Glo, 0.2 to 20 µM (AID 1117336;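 active = compounds lowering colon cancer cell viability after pretreatment blocking the GSK3B kinase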); conditions: HCT116 viability after GSK3B inhibitor, at 20 µM, stronger effect = higher value
[4] = inhibition of endothelial tube formation, primary screen, imaging, VEGF stimulated, CD31 staining, tube area, NPC library (AID 1117340;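 active = compound that reduces growth-factor-driven endothelial tube area in a mixed cell culture, no cutoff stated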); conditions: VEGF-stimulated ADSC/ECFC co-culture, at 10 µM, stronger effect = higher value
[5] = GLP1 release stimulators, primary, NCI-H716, NPC library (AID 1117341;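 active = compound raises GLP1 secretion from the human gut endocrine cells, with no numeric limit stated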; also: reference of the scale not given here); conditions: NCI-H716 cells, at 10 µM, stronger effect = higher value
[6] = HCT116 colon cancer cell growth inhibition, primary screen, CellTiter-Glo luminescence, NPC library (AID 1117342;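 active = compounds that lower survival of HCT116 colon cancer cells in the luminescence readout, no numeric limit stated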); conditions: at 20 µM (top of the series)
[7] = reduced SW480 viability measured with CellTiter-Glo, NPC library, primary (AID 1117343;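 active = compounds that lower viability of the colon cancer cells in the luminescence readout, with no numeric limit stated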); conditions: CellTiter-Glo luminescence; at 20 µM (top of the series)
[8] = NPC library primary testing for decreased DLD-1 cell viability via CellTiter-Glo (AID 1117346;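 active = compounds that lower survival of DLD-1 colon cancer cells in the luminescence readout, no cutoff given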); conditions: DLD-1 viability, CellTiter-Glo luminescence; at 20 µM (top of the series)

Compound	nuclear beta-catenin stimulation ([1]; at 10 µM)	nuclear beta-catenin stimulation ([1]; stimulation, at 2 µM) [%]	insulin secretion stimulation [2]	viability decrease [3]	tube area decrease [4]	GLP1 secretion stimulation [5]	inhibition of viability [6]	viability decrease (inhibition) [7]	viability decrease (inhibition) [8]
Oc1cc(O)cc(O)c1	-0.5% (inactive)	2.8	-1.3% (inactive)	-20.3% (inactive)	-14.9% (inactive)	-1.7% (inactive)	-0.5% (inactive)	21.1% (inactive)	-3.4% (inactive)
NC(=O)CC[C@@H]1NC(=O)[C@H](Cc2ccccc2)NC(=O)[C@H](Cc2ccc(O)cc2)NC(=O)CCSSC[C@@H](C(=O)N2CCC[C@H]2C(=O)N[C@@H](CCCN=C(N)N)C(=O)NCC(N)=O)NC(=O)[C@H](CC(N)=O)NC1=O	-0.6% (inactive)	-1.2	0.8% (inactive)	8.4% (inactive)	3.9% (inactive)	2.4% (inactive)	1% (inactive)	1.3% (inactive)	-0.2% (inactive)
O=C(O)Cc1cn(-c2ccccc2)nc1-c1ccc(Cl)cc1	8.7% (inactive)	1.2	0.6% (inactive)	20.4% (inactive)	-3.1% (inactive)	-0.7% (inactive)	16.8% (inactive)	16.1% (active)	7.8% (inactive)
CCCCCCCCCCCCCCCCCCNC(=O)OC1CCN(C(=O)OC[C@H](COC(=O)N(Cc2cccc[n+]2CC)C(=O)c2ccccc2OC)OC)CC1	10.2% (inactive)	0.5	117% (active)	110% (active)	111% (active)	213% (active)	112% (active)	131% (active)	101% (active)
CO/N=C(/C(=O)N[C@@H]1C(=O)N2C(C(=O)O)=C(Cn3nnc(C)n3)CS[C@H]12)c1csc(N)n1	-0.1% (inactive)	-1	3.2% (inactive)	2.9% (inactive)	13.4% (inactive)	0.9% (inactive)	-1.5% (inactive)	10.8% (inactive)	1% (inactive)
COc1ccc2c(c1)CCCC2=O	1.5% (inactive)	-0.1	1.3% (inactive)	5.2% (inactive)	13.5% (inactive)	0.1% (inactive)	8.5% (inactive)	-3.8% (inactive)	-12% (inactive)
CCCCCCCCOc1ccc(C(=O)c2ccccc2)c(O)c1	1% (inactive)	0.6	-2.1% (inactive)	-6.85% (inactive)	-7.2% (inactive)	0.4% (inactive)	-7.5% (inactive)	-0.5% (inactive)	6.1% (inactive)
CCCCN(CCN(CCCC)C(=O)N1CCOCC1)C(=O)N1CCOCC1	1.4% (inactive)	1	1.1% (inactive)	-64.8% (inactive)	17.8% (inactive)	0.9% (inactive)	25.7% (inactive)	2.8% (inactive)	24.1% (inactive)
O=C(CCCCCCCCC#CI)Oc1ccccc1	3% (inactive)	0.2	-1.7% (inactive)	56% (active)	13% (inactive)	0.3% (inactive)	-7.3% (inactive)	68.3% (active)	63.9% (active)
O=C(O)c1ccccn1	1.7% (inactive)	0.9	-0.2% (inactive)	31.1% (inactive)	-6.5% (inactive)	1.3% (inactive)	-1.6% (inactive)	10.7% (inactive)	22% (inactive)
CCN(CC)CC(=O)Oc1ccc(NC(C)=O)cc1	-0.5% (inactive)	6.1	-0.7% (inactive)	0.8% (inactive)	-10.3% (inactive)	-0.7% (inactive)	1.8% (inactive)	2.2% (inactive)	-9.7% (inactive)
CCCOC(C(=O)OC1CCN(C)CC1)(c1ccccc1)c1ccccc1	0.8% (inactive)	1.5	0.3% (inactive)	54.2% (active)	19.1% (inactive)	21.3% (active)	84.8% (active)	107% (active)	57.7% (active)
CCOC(=O)[C@H](CCc1ccccc1)N[C@H]1CCCN2CCC[C@@H](C(=O)O)N2C1=O	-0.5% (inactive)	0.8	-0.4% (inactive)	-16.7% (inactive)	-6.5% (inactive)	4.4% (inactive)	4.2% (inactive)	4.5% (active)	-2.1% (inactive)
CCCCCCCCCCCCCCCCCC(=O)OCC(O)CO (configuration not stated)	-0.4% (inactive)	1.7	2.1% (inactive)	1% (inactive)	-4.1% (inactive)	-0.3% (inactive)	2.77% (inactive)	-13.8% (inactive)	-7.2% (inactive)
COC(=O)CCC(=O)CN	-1.5% (inactive)	0.1	0.4% (inactive)	0.2% (inactive)	-14.2% (inactive)	-0.4% (inactive)	11.6% (inactive)	24.2% (inactive)	18.4% (inactive)
CCS(=O)(=O)c1ccc(OC)c(C(=O)OC)c1	-0.3% (inactive)	-1.7	0.9% (inactive)	-5.9% (inactive)	-10% (inactive)	1% (inactive)	7.3% (inactive)	-1.8% (inactive)	8.8% (inactive)
Cc1[nH]cnc1-c1ccc(Cl)cc1	1.4% (inactive)	1	0.25% (inactive)	11.7% (inactive)	-1.2% (inactive)	0.1% (inactive)	17% (inactive)	-17.6% (inactive)	3.8% (inactive)
COc1ccc2cc1Oc1cc3c(cc1OC)CC[N+](C)(C)[C@H]3Cc1ccc(cc1)Oc1c(OC)c(OC)cc3c1[C@@H](C2)[N+](C)(C)CC3	0.3% (inactive)	-0.1	0.65% (inactive)	13.2% (inactive)	3.3% (inactive)	2.3% (inactive)	7.8% (inactive)	14% (inactive)	6.2% (inactive)
OC[C@]1(O)OC[C@@H](O)[C@H](O)[C@@H]1O	3.7% (inactive)	0.4	-1.9% (inactive)	-2.95% (inactive)	7.1% (inactive)	-6% (inactive)	-4.9% (inactive)	92.3% (active)	9.6% (inactive)
CN1CCC[C@@H]1c1cccnc1	-0.7% (inactive)	1.5	1.5% (inactive)	-2.3% (inactive)	12.5% (inactive)	3.1% (inactive)	-5.8% (inactive)	25.8% (inactive)	-23.3% (inactive)
CC1(C)OC(=O)Nc2ccc(Br)cc21	3% (inactive)	-1	6.1% (inactive)	9.6% (inactive)	13.5% (inactive)	-2% (inactive)	-4.8% (inactive)	20.9% (inactive)	2.5% (inactive)
CCCCCCCCCCCCCCCCCCCCCC(=O)Nc1ccn([C@@H]2O[C@H](CO)[C@@H](O)[C@H]2O)c(=O)n1	4.1% (inactive)	-0.9	3.05% (inactive)	48.1% (inactive)	51.7% (active)	-1.6% (inactive)	39.5% (inactive)	40.5% (inactive)	15% (inactive)
O=C(/C=C/c1ccc(O)c(O)c1)O[C@@H]1C[C@@](OC(=O)/C=C/c2ccc(O)c(O)c2)(C(=O)O)C[C@@H](O)[C@@H]1O	0.7% (inactive)	0.9	-0.6% (inactive)	-72.8% (inactive)	8.1% (inactive)	3.7% (inactive)	6.6% (inactive)	6.5% (inactive)	-13.6% (inactive)
N=C(N)n1cccn1	0.3% (inactive)	0	9.4% (inactive)	-5.8% (inactive)	4.7% (inactive)	-3.7% (inactive)	6.5% (inactive)	16.1% (inactive)	-2.6% (inactive)
COC(=O)/C=C\C(=O)OC	3.8% (inactive)	9	2.95% (inactive)	8.3% (inactive)	10.6% (inactive)	-1.8% (inactive)	-5.7% (inactive)	5.9% (inactive)	-5.6% (inactive)
C[N+](C)(CCOc1ccccc1)Cc1cccs1	-0.3% (inactive)	1.1	2.65% (inactive)	22.9% (inactive)	-14.7% (inactive)	-1.6% (inactive)	27.5% (inactive)	-11.3% (inactive)	1.8% (inactive)
O=C(O)c1[nH]n(-c2ccc(S(=O)(=O)O)cc2)c(=O)c1N=Nc1ccc(S(=O)(=O)O)cc1	1.7% (inactive)	-1.1	2.7% (inactive)	-3.9% (inactive)	-8.4% (inactive)	-3% (inactive)	4.2% (inactive)	-14% (inactive)	6.5% (inactive)
CC(=O)OC[C@H]1O[C@@H](n2ncc(=O)[nH]c2=O)[C@H](OC(C)=O)[C@@H]1OC(C)=O	14% (inactive)	2.3	1.7% (inactive)	47.3% (active)	47.8% (active)	-0.6% (inactive)	16.2% (inactive)	26% (inactive)	-5.9% (inactive)
